Inconclusive results are not listed. Calls of active or inactive are those of the source. Unless noted, calls follow the shape of the dose curve; as a rule, active = well fitted curve in the direction sought with a large enough effect in the repeat runs; inconclusive = weak or mixed curves; inactive = no such curve, though single readings can be large; an effect the other way counts as inactive or inconclusive.

Among the data in PubChem BioAssay (Tox21) are Potency values, retold here.

Test [1] in a line: qHTS assay to identify small molecule antagonists of the thyroid receptor (TR) signaling pathway - cell viability counter screen (AID 743064). Also: nearly all actives have a fitted effect of over 50% in size. Also: potency is read from the fitted curve at half-maximal effect. Put shortly:
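In rat pituitary GH3.TRE-Luc reporter cells co-exposed to compound and 1 nM T3 for 23.5 h, cytotoxicity was assessed with CellTiter-Fluor in the same wells, read by fluorescence.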
(In general: qHTS replaces the single test concentration by a dilution series.)

The nature of test [2]: qHTS assay to identify small molecule antagonists of the thyroid receptor (TR) signaling pathway (AID 743065). Also: nearly all actives have a fitted effect of over 55% in size. Also: potency is read from the fitted curve at half-maximal effect. Put shortly:
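Antagonism measured as loss of luciferase signal in GH3 cells stably carrying a TRE-luciferase reporter, co-treated with compound and T3 (1 nM final) for 23.5 h at 37 C. Viability was read in the same well by CellTiter-Fluor.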

Test [3] relates to thyroid hormone receptor (rat, GH3 cells). The test is described as follows: qHTS assay to identify small molecule agonists of the thyroid receptor (TR) signaling pathway (AID 743066; calls by dose curve; also: potency is read from the fitted curve at half-maximal effect).
A short description of test [4]: qHTS assay to identify small molecule antagonists of the estrogen receptor alpha (ER-alpha) signaling pathway - cell viability counter screen (AID 743074; calls by dose curve;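 also: HEK293 cells carrying ER-alpha-UAS-bla reporter stimulated with 17beta-estradiol; nearly all actives have a fitted effect of over 45% in size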).
Test [5] addresses Estrogen receptor (Homo sapiens) (UniProt P03372). The test is described as follows: qHTS assay to identify small molecule agonists of the estrogen receptor alpha (ER-alpha) signaling pathway (AID 743075; calls by dose curve;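 also: HEK293 GripTite cells with ER-alpha and UAS-driven beta-lactamase reporter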).
Test [6] has the same target. The test is described as follows: qHTS assay to identify small molecule agonists of the estrogen receptor alpha (ER-alpha) signaling pathway using the BG1 cell line (AID 743079). Also: nearly all actives have a fitted effect of over 20% in size. Also: potency is read from the fitted curve at half-maximal effect.
A short description of test [7]: qHTS assay to identify small molecule antagonists of the estrogen receptor alpha (ER-alpha) signaling pathway using the BG1 cell line (AID 743080; calls by dose curve;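 also: BG1 cells stimulated with 17beta-estradiol alongside compound; series mostly up to about 70 µM; nearly all actives have a fitted effect of over 25% in size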). Put shortly:
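BG1Luc4E2, endogenous ER-alpha, 4xERE-luc; 5 d charcoal-stripped FBS, phenol red free; 24 h plating; cpd + 17beta-estradiol 21.5 h, 37 C/5% CO2; CellTiter-Fluor viability 30 min, then ONE-Glo luciferase 30 min RT.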

Test [8] in a line: qHTS assay to identify small molecule antagonists of the estrogen receptor alpha (ER-alpha) signaling pathway using the BG1 cell line - cell viability counter screen (AID 743081).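 Also: compound given together with 17beta-estradiol as the ER stimulus; series mostly up to about 70 µM; nearly all actives have a fitted effect of over 45% in size.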
For a further test, the target named is Aromatase (Homo sapiens) (UniProt P11511). The test is described as follows: qHTS assay to identify aromatase inhibitors (AID 743083). Also: series mostly up to about 70 µM; nearly all actives have a fitted effect of over 55% in size.
Chain of Aromatase (Homo sapiens) (P11511 whole entry, looked up): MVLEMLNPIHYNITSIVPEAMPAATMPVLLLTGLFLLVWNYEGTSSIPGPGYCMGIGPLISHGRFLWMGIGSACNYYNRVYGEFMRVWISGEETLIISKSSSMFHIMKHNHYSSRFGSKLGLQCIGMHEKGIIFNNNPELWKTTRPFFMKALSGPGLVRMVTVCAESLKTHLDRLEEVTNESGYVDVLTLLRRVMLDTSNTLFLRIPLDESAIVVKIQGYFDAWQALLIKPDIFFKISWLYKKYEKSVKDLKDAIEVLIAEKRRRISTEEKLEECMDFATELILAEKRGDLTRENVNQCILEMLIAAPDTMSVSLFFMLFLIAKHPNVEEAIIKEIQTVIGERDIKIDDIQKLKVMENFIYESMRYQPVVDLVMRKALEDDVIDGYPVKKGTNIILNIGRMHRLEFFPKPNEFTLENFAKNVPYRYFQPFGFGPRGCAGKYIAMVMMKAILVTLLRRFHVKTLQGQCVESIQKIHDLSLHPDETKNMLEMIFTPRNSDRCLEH

Chain of Estrogen receptor (Homo sapiens) (P03372 whole entry, looked up): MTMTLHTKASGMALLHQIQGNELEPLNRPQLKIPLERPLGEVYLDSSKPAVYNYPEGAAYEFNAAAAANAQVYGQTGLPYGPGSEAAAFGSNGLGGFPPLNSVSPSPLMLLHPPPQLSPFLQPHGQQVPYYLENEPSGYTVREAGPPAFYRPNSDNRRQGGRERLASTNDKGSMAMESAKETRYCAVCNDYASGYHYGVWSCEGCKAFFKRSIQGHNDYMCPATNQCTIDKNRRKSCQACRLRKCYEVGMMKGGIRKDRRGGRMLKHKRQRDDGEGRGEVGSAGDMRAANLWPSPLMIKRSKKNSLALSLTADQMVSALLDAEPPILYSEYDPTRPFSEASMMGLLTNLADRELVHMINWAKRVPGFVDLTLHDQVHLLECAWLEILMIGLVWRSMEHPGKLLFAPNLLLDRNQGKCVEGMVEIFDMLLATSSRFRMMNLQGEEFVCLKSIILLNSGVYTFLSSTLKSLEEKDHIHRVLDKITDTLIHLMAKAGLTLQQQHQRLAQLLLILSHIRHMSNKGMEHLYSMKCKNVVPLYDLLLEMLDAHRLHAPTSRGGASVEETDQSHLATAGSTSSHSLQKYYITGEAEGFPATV

For the compound `Cc1ccc(S(=O)(=O)NC(=O)NC2CCCCC2)cc1`, the Potency entry in [1], in [2], in test [3], in [4], in test [5] and in test [6] was “inactive” in each case. Further, the Potency result (in [7]; in [8]; with Aromatase (Homo sapiens)) was “inactive” throughout.

Regarding `O=C(O)/C=C/c1ccc(O)c(O)c1`, the Potency result (in test [1]; in test [2]; in [3]; in test [4]; in test [8]; with Aromatase (Homo sapiens)) was “inactive” each time.

Regarding `Nc1ccc(N=Nc2ccc(N)cc2)cc1`, in [1], the Potency was 24.3 µM (active). Moreover, the Potency entry in [2], in test [3], in [4], in test [5], in test [6] and in test [7] was “inactive” throughout. In addition, the Potency result in the test with Aromatase (Homo sapiens) is “inactive”.

In the case of `CC(C)(O)c1coc(S(=O)(=O)NC(=O)Nc2c3c(cc4c2CCC4)CCC3)c1`, the Potency result (in [1]; in test [2]; in [3]; in test [4]; in [8]; in the test with Aromatase (Homo sapiens)) was “inactive” each time.

In the case of `CS(=O)(=O)c1ccc([C@@H](C[C@H]2CCC(=O)C2)C(=O)Nc2cnccn2)cc1Cl`, the Potency result in test [1], in [2], in [3], in test [4], in test [5] and in [6] was “inactive” throughout. For the same compound, the Potency result (in [7]; in test [8]; with Aromatase (Homo sapiens)) was “inactive” throughout.

Turning to `O=C1OC(=O)c2c(Br)c(Br)c(Br)c(Br)c21`, the Potency entry in test [1], in [2], in [3], in [4] and in [8] was “inactive” in each case.

For `CC(C)(C)NCC(O)COc1cccc2c1C[C@H](O)[C@H](O)C2` (stereo partly drawn), the Potency result in test [1], in [2], in test [3], in test [4], in test [5] and in [6] was “inactive” in each case. Besides, the Potency entry (in test [7]; in test [8]; with Aromatase (Homo sapiens)) was “inactive” throughout.

As to `C=CC(=O)NC(C)C`, the Potency result in test [1], in [2], in [3], in test [4], in test [5] and in test [6] was “inactive” in each case. The Potency entry (in [7]; in test [8]; with Aromatase (Homo sapiens)) was “inactive” throughout.

For the compound `CC(C)C(=O)OCCOc1ccccc1`, the Potency entry in test [1], in test [2], in test [3], in test [4], in [5] and in test [6] was “inactive” throughout. Also, the Potency entry (in test [7]; in test [8]; with Aromatase (Homo sapiens)) was “inactive” each time.

Regarding `ClC1=C(Cl)C1(Cl)Cl`, the Potency result in test [1], in test [2], in test [3], in test [4], in test [5] and in test [6] was “inactive” each time. Further, the Potency result (in [7]; in test [8]; in the test with Aromatase (Homo sapiens)) was “inactive” in each case.

For `Cc1ccccc1S(N)(=O)=O`, the Potency entry in [1], in [2], in [3], in test [4] and in test [8] was “inactive” each time.

For the compound `Cc1ccc2c(c1)CCCN2`, the Potency entry in test [1], in [2], in [3], in [4], in [5] and in [6] was “inactive” throughout. Further, the Potency result (in test [8]; with Aromatase (Homo sapiens)) was “inactive” each time.

As for `CC(C)C1CCC(C(=O)N[C@H](Cc2ccccc2)C(=O)O)CC1` (stereo partly drawn), the Potency result in test [1], in test [2], in test [3], in [4], in test [5] and in test [6] was “inactive” each time. Moreover, the Potency entry (in test [7]; in [8]; with Aromatase (Homo sapiens)) was “inactive” throughout.

On to `O=C1NC(=O)c2cccc3cccc1c23`, for which the Potency result in test [1], in [2], in [3], in [4], in test [5] and in test [6] was “inactive” each time. Also, the Potency entry (in test [7]; in test [8]; with Aromatase (Homo sapiens)) was “inactive” throughout.

Turning to `CCCCOC(=O)CCCCC(=O)OCCCC`, the Potency entry in test [1], in [2], in [3], in test [4] and in test [8] was “inactive” each time.

In the case of `CCN(CC)c1cccc(O)c1`, the Potency entry in test [1], in test [2], in test [3], in [4], in test [7] and in [8] was “inactive” in each case. Besides, the Potency result with Aromatase (Homo sapiens) is “inactive”. The Potency in test [6] was 70 µM (active).

For the compound `NC(=O)CCCCC(N)=O`, the Potency result in test [1], in test [2], in [3], in test [4], in test [5] and in [6] was “inactive” each time. For the same compound, the Potency result (in test [7]; in test [8]; with Aromatase (Homo sapiens)) was “inactive” in each case.

On to `CC(=O)N[C@@H](Cc1ccc(O)cc1)C(=O)O`, for which the Potency result in [1], in [2], in [3], in test [4] and in [8] was “inactive” each time.

Consider `CC1CCCC(=O)C1=O` (stereo not drawn), for which the Potency entry in test [1], in test [2], in test [3], in test [4], in test [5] and in test [6] was “inactive” in each case. For the same compound, the Potency result (in test [7]; in test [8]; with Aromatase (Homo sapiens)) was “inactive” throughout.

As to `CCCCCCC(O)CCCCCCCCCCC(=O)OC` (stereo not drawn), the Potency entry in [1], in test [2], in [3], in [4] and in [8] was “inactive” in each case.

As to `Cc1cn([C@H]2C[C@H](F)[C@@H](CO)O2)c(=O)[nH]c1=O`, the Potency entry in [1], in [2], in test [3], in [4], in test [5] and in [6] was “inactive” in each case. The Potency entry (in [7]; in [8]; in the test with Aromatase (Homo sapiens)) was “inactive” each time.

On to `C=C(C)c1ccccc1`, for which the Potency result in test [1], in test [2], in test [3], in [4] and in test [8] was “inactive” throughout.

Take `CCC(C)(C)C(=O)O`: the Potency result in [1], in [2], in test [3], in test [4], in test [5] and in [7] was “inactive” throughout. Besides, the Potency result (in test [8]; with Aromatase (Homo sapiens)) was “inactive” throughout.

`CC(=O)OCCC(C)CC(C)(C)C` (stereo not drawn): the Potency result in test [1], in [2], in [4], in [5], in test [6] and in test [7] was “inactive” throughout. Also, the Potency entry (in test [8]; with Aromatase (Homo sapiens)) was “inactive” each time. For the same compound, the Potency in [3] was 24.3 µM (active).

For `C[C@@H]1C[C@H]2[C@@H]3CCC4=CC(=O)C=C[C@]4(C)[C@@]3(F)[C@@H](O)C[C@]2(C)[C@@]1(O)C(=O)COP(=O)(O)O`, the Potency entry in test [1], in [2], in test [3], in [4], in test [5] and in test [8] was “inactive” in each case. Moreover, the Potency result with Aromatase (Homo sapiens) was “inactive”.

For `O=C(O)CNC(=O)c1ccccc1I`, the Potency entry in test [1], in [2], in test [3], in test [4], in test [5] and in [6] was “inactive” in each case. Also, the Potency result (in test [7]; in test [8]; with Aromatase (Homo sapiens)) was “inactive” in each case.

`CCCCCCCC(=O)OCCCCCC`: the Potency entry (in test [1]; in test [2]; in [3]; in test [4]; in test [8]; with Aromatase (Homo sapiens)) was “inactive” throughout.

Consider `Nc1nc(-c2ccc([N+](=O)[O-])cc2)cs1`, for which the Potency result (in test [1]; in [2]; in test [3]; in test [4]; in [8]; with Aromatase (Homo sapiens)) was “inactive” in each case.

With `COc1cc(C(C)=O)ccc1OCCCN1CCC(c2noc3cc(F)ccc23)CC1`, the Potency was 21.1 µM (active) in test [1] and 23.7 µM (active) in test [2]. Further, the Potency entry (in test [3]; in test [4]; in test [5]; in test [6]; in test [7]; with Aromatase (Homo sapiens)) was “inactive” in each case.

As for `O=C(NS(=O)(=O)/C=C/c1ccccc1)c1ccc(F)cc1Cl`, the Potency entry in test [1], in test [2], in test [3], in test [4], in [5] and in [8] was “inactive” throughout. Besides, the Potency result in the test with Aromatase (Homo sapiens) is “inactive”.

In the case of `COC1CCC=CO1` (stereo not drawn), the Potency result in test [1], in test [2], in test [3], in test [4], in test [6] and in test [7] was “inactive” in each case. Also, the Potency result (in test [8]; in the test with Aromatase (Homo sapiens)) was “inactive” throughout.
